Assay outcomes as filed in PubChem.
Sampled rows, rich in hits. Any-hit rate of the full collection: about 2.6%.
PHOSPHO1 block = PubChem AID 1565 | recombinant PHOSPHO1, absorbance phosphatase assay | inhibition, % at 13.3 µM | Phosphoethanolamine/phosphocholine phosphatase (Homo sapiens), Q8TCT1 | 290,000 compounds, 1.1% hits; in the data active = inhibition above about 60%
Target sequence (Q8TCT1 whole entry, looked up): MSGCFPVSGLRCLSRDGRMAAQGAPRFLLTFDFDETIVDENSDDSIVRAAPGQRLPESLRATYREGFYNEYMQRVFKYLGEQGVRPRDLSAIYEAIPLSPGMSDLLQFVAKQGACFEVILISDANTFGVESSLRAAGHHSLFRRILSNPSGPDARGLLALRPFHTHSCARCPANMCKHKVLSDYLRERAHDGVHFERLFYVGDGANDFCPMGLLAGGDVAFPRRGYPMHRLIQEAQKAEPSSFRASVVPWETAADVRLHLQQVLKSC
PABP polyA inh = PABP poly(A) RNA binding inhibitors, primary screen, biochemical, fluorescence polarization, uHTS | 290,000 compounds, 1% hits | Polyadenylate-binding protein 1 (Homo sapiens), P11940 | AID 2014, 2009 | calls only at 35 µM;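 note: calls also rest on retests at 20 µM and on dose response follow-up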
eIF4H inh = human eIF4H binding inhibitors, primary screen, translation initiation inhibitor project, biochemical, uHTS, fluorescence polarization; Eukaryotic translation initiation factor 4H (Homo sapiens), Q15056; eIF4H fluorescence polarization binding assay; inhibition, % at 35 µM; 290,000 compounds, 0.94% hits; AID 2012, 2009;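 note: calls also rest on retests at 20 µM and on dose response follow-up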
MLLE-PAM2 inh = inhibitors of PABP1 MLLE–PAM2 peptide binding, primary screen, biochemical, fluorescence polarization, FITC-PAM2, GST-MLLE. Polyadenylate-binding protein 1 (Homo sapiens), P11940. inhibition, % at 20 µM. 360,000 compounds, 0.36% hits. AID 588489, 2011; in the data active = inhibition above about 35%, passing the limit was not always enough;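 note: plate controls were DMSO wells with GST-MLLE for no effect and wells lacking GST-MLLE protein for full effect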
A3A deaminase = APOBEC3A ssDNA deaminase inhibitors, primary screen, selectivity assay for APOBEC3G inhibitor project, biochemical, FAM/TAMRA oligo cleavage fluorescence. AID 493011, 2011. 330,000 compounds, 0.41% hits. recombinant A3A, FAM/TAMRA ssDNA deamination fluorescence. inhibition, % at 20 µM;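 active = at least 40% inhibition at 20 µM here, with at most 30% in a related deaminase screen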;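 note: plate controls were A3A with DMSO for no effect and wells lacking A3A enzyme for full effect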
APOBEC3G inh = APOBEC3G DNA deaminase inhibitors, primary screen, biochemical, fluorescence, single-stranded DNA substrate, uHTS; AID 493012, 2011; recombinant A3G, ssDNA deamination FAM/TAMRA fluorescence; 330,000 compounds, 0.28% hits; inhibition, % at 20 µM;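 active = inhibition of at least 40% at 20 µM, with no more than 30% in the related APOBEC3A deaminase screen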;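 note: plate controls were DMSO wells with A3G for no effect and wells lacking A3G enzyme for full effect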
* hit, by the source's call; i = inactive; x = no result given; + = active, no number. Unless noted, the rule behind the calls is not given here.

SMILES | PHOSPHO1 block | PABP polyA inh | eIF4H inh | MLLE-PAM2 inh | A3A deaminase | APOBEC3G inh
CCC(=O)N(C)C[C@H]1Oc2cc(-c3ccccc3F)ccc2S(=O)(=O)N([C@H](C)CO)C[C@H]1C | x | x | x | -12 | x | x
C=CCn1c(C(C)NC(=O)c2ccc(C)cc2)n[nH]c1=S (stereo not given) | -5 | i | 2 | 0 | 1 | 6
CC1CC(C)(C)NC(=S)N1CCC(=O)Nc1ccc2c(c1)OCCO2 (stereo not given) | -58 | i | -9 | 0 | -1 | -3
Cc1ccccc1N1CCN(C(=O)c2cc(C3CC3)nn2-c2ccccc2)CC1 | x | x | x | -5 | -5 | -9
Nc1c(C(=O)C2CC2)sc2nc(-c3cccs3)cc(C(F)(F)F)c12 | -11 | i | 94* | i | -7 | -9
Cc1cc(NS(=O)(=O)c2ccc(NC(=S)NC(=O)c3ccc(F)cc3)cc2)no1 | 11 | i | 2 | 40* | 4 | -7
CC1CN(C(=O)C2CCCC2)C(C)CN1C(=O)C1CCCC1 (stereo not given) | 60* | i | -9 | 4 | 7 | 10
Cc1c(C(=O)NCc2cccs2)sc(=O)n1Cc1ccc(S(C)(=O)=O)cc1 | x | x | x | 5 | x | x
COc1ccc(OCc2nnc(SCC(=O)NC3CC3)n2C)cc1 | 63* | i | -4 | 6 | 2 | -1
CCCc1cc(=O)oc2cc(C)cc(OCC(=O)Nc3cccnc3)c12 | 62* | i | -2 | -2 | 0 | 1
COc1ccc(C2CC(c3c(O)cc(C)oc3=O)=NCCS2)c(OC)c1 (stereo not given) | -5 | + | 74* | -30 | -2 | -3
COc1cccc(CN(C)C(=O)c2ccc(S(=O)(=O)Nc3cccc(C)c3C)cc2)c1OC | x | x | x | -8 | x | x
Oc1ccc2c(c1)OCC1(O)Cc3cc(O)c(O)cc3C21 (stereo not given) | x | x | x | i | x | x
O=C(CSc1nccn1-c1ccc(Cl)cc1)Nc1ccc2c(c1)OCO2 | 89* | i | 6 | -20 | -1 | -4
CC1=CC(C#N)(C#N)C(C#N)(C#N)C(c2ccccc2)N1 (stereo not given) | -6 | + | 102* | x | -1 | 0
CCC(=O)Nc1sc2c(c1C#N)CCC2 | -2 | i | 10 | 15 | 1 | -4
O=C(Cc1ccc(F)cc1)N1CCN=C1SCc1ccc([N+](=O)[O-])cc1 | -15 | i | -13 | 38* | -3 | -2
COc1ccccc1NC(=O)C1CCN(S(=O)(=O)c2ccc3c(c2)NC(=O)CO3)CC1 | -1 | i | -6 | 16 | 0 | -1
CN1CCN(c2nc3c(c(=O)[nH]c(=O)n3C)n2CCCSc2nnnn2-c2ccccc2)CC1 | 26 | i | 3 | -12 | 1 | 0
CCCNc1c(NC(=O)c2cccs2)c(=O)oc2ccccc12 | 29 | i | -8 | 1 | -1 | -3
COC(=O)Oc1nsnc1N1CCOCC1 | 92* | i | -9 | 28 | 3 | 23
CC(C)(C)NC(=O)C(c1cccs1)N(CC1CCCO1)C(=O)c1ccc(-c2ccccc2)[nH]1 (stereo not given) | -6 | i | + | 1 | 1 | 1
Cc1cc(NS(=O)(=O)c2ccc(NC(=O)c3cc4c(=O)n5ccccc5nc4s3)cc2)nc(C)n1 | 25 | + | 72 | -4 | x | x
CC1(C)CC(=O)C2=C(C1)Nc1[nH]c(=S)[nH]c(=O)c1C2c1ccccc1 (stereo not given) | 96* | i | 2 | 28 | 9 | 11
O=C(Nc1ccccc1C(=O)NC1CC1)c1ccc([N+](=O)[O-])o1 | x | x | x | -18 | 18 | 8
O=C1N=c2ccccc2=C1c1c(O)n(-c2cccc(F)c2)[nH]c1=O | -2 | i | 11 | 38* | x | x
O=[N+]([O-])c1ccccc1S(=O)(=O)N1CCCc2ccccc21 | 8 | i | -10 | 14 | -9 | -4
COc1ccc(Cl)cc1NC(=S)Nc1ccccc1F | 30 | i | 4 | 41* | -2 | -9
Cc1cc2ccccc2n1CCNC(=O)C1CCCCC1 | -6 | i | 19 | 11 | -1 | 2
